# ALDH1A1 block = inhibitors of human aldehyde dehydrogenase 1A1 | Potency, µM (series often up to 75.3 µM), actives largely listed as inhibitors | hit rate 7.3% among 220,000 | AID 1030 | Purified ALDH1A1, NADH fluorescence, propionaldehyde substrate
# Target sequence (P00352 whole entry, looked up): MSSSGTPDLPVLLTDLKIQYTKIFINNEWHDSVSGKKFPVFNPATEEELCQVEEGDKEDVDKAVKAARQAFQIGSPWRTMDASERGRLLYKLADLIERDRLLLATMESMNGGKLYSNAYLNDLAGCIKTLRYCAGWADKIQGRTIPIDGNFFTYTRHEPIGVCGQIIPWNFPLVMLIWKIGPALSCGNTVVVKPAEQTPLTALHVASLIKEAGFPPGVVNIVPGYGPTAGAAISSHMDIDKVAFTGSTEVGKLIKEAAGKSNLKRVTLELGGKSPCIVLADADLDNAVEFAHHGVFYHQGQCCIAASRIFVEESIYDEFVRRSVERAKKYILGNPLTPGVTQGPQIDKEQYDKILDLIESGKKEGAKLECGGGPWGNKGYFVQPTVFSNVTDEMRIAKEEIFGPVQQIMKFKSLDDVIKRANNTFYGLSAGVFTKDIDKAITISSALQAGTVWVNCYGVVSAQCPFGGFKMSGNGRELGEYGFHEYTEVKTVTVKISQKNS
# HPGD block = inhibitors of human 15-hydroxyprostaglandin dehydrogenase (HPGD); hit rate 4.3% among 150,000; Potency, µM, most hits filed as inhibitors; purified HPGD, NADH fluorescence kinetic, PGE2 substrate
#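 20 nM HPGD preincubated 15 min at room temperature with compound in 50 mM Tris-HCl pH 8, 0.01% Tween 20. Started with 1 mM NAD+ and 30 uM prostaglandin E2; NADH fluorescence (360/450 nm) read 5 times over 30-s intervals, last minus first.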
# PNC assembly inh = inhibitors of perinucleolar compartment assembly; AID 2417; activity change (PNC), negative = inhibition, % at 10 µM; PC3M PTB-GFP, PNC prevalence imaging, 16 h; hits give low values; hit rate 3.1% among 140,000;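 active means readout at or below -70, meaning at least 70% loss of cells showing the perinucleolar compartment, a nuclear body marking cancer cells; inconclusive means readout between -30 and a set limit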
#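 Read-out is percentage of cells bearing a perinucleolar compartment, from automated 20x imaging of fixed, Hoechst-stained PC3M PTB-GFP cells. Cells were seeded 4 h, then exposed 16 h to compound (23 nl of library stock) in duplicate plates.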
# Numbers stand for hits; 0 = inactive; ? = inconclusive; - = not tested or not shown; [ ] = dose if it differs, or a comment. Only some compounds are listed: those with a hit (about 11% of all), similar ones and a draw of the others. Unless noted, the call rests on the fitted dose curve; in most records, active means well fitted inhibition curve with a large enough effect (not every such curve was filed as active); inconclusive means small, poorly fitted or top-dose-only effect, or another doubt; inactive means no such curve, though single readings can be large or run the other way.
SMILES,ALDH1A1 block,HPGD block,PNC assembly inh
Cc1ccc(NC(=O)CSc2n[nH]c(-c3ccco3)n2)c(C)c1,0,-,-
COc1ccc(C2C(C(C)=O)=C(O)C(=O)N2c2cccnc2)c(OC)c1 (stereo unspecified),31.6µM,?,?
Cc1ccc(S(=O)(=O)N2CCN(C(=O)/C=C/c3ccco3)CC2)cc1,22µM,0,0
COC(=O)c1sccc1NC(=O)CSc1ccc(Cl)cc1,0,0,0
CC1(C)O[C@H]2O[C@@H]([C@H](O)CON3C(=O)c4ccccc4C3=O)[C@H](O)[C@H]2O1,0[13.5 µM],-,-
O=C(OCc1cc2ccccc2[nH]c1=O)c1ccccc1,0,0,0
O=C(O)c1ccc(-c2ccccc2Cl)o1,0,0,0
Cn1ncc(C#N)c1/N=C/N1CCCC1,0,0,0
CCOc1ccc(C(C)=O)cc1CSc1nnc(-c2cccs2)n1CC1CCCO1 (stereo unspecified),8.91µM,0,0
CCn1ncc(Br)c1C(=O)Nc1nccs1,0,25.1µM,?
COc1ccc(NC(=O)CN(C)C2CCCCC2)cc1Cl,0,-,-
CCc1ccc(C(=O)COC(=O)C(CCSC)NC(=O)c2ccccc2)cc1 (stereo unspecified),0,0,0
Cc1nnsc1NC(=O)OCC(C)(C)C,0,0,?
O=C(CSCc1ccccn1)Nc1ccccc1,0,0,?
O=C(O)c1ccc(NC(=O)C2CC=CCC2C(=O)O)cc1 (stereo unspecified),0,0,0
Cn1c(-c2ccc(F)cc2)cnc1NCc1cccc(F)c1,6.3µM,16µM,0
COc1ccc(C(=O)/C=C/c2ccc(OC)c(COc3ccccc3F)c2)cc1,2.5µM,0,?
O=C(/C=C/c1ccccc1)N1CCC(c2ccccc2)C1 (stereo unspecified),0,?,0
CCc1cc(C(=O)COc2ccccc2F)c(O)cc1O,?,31.6µM,0
CCO[C@@H]1OC(C(=O)N2CCN(Cc3ccc4c(c3)OCO4)CC2)=C[C@H](C2CC2)[C@H]1CCCO,0,-,-
CO[C@H]1[C@@H](OC(N)=O)[C@H](O)[C@@H](Oc2ccc3c(O)c(NC(=O)c4ccc(O)c(CC=C(C)C)c4)c(=O)oc3c2C)OC1(C)C,0,0,-
Cc1ccccc1CN(c1ccc(C(=O)N2CCCC2)cc1)S(C)(=O)=O,?,0,0
COc1cc(C(=O)NCC(=O)OCc2ccccc2Cl)cc(OC)c1OC,0,-,-
O=C(O)CCC(=O)OCC1CCCO1 (stereo unspecified),?,0,0
COc1ccc(OC)c(NC(=O)CSc2nnc(N)s2)c1,?,0,0
SMILES,ALDH1A1 block,HPGD block,PNC assembly inh
O=C(NCC1COc2ccccc2O1)C1CCCN(S(=O)(=O)c2cccc3nsnc23)C1 (stereo unspecified),0,0,0
Cc1cc(C(=O)CN2C(=O)NC(CC(C)C)C2=O)c(C)n1-c1ccccc1F (stereo unspecified),6.3µM,-,-
C=CCNC(=O)N1CCc2nc(-c3ccccc3)c3c(c2C1)CO[C@@H](C)C3,0[13.5 µM],0,-
CC(=O)Nc1ccc(-c2nnc(SCC(=O)Nc3ccc4c(c3)oc3ccccc34)n2C)cc1,0.398µM,0,0
N#CC1=C(N)NC(SCc2ccc(F)cc2)=C(C#N)C12CCCCC2,?,0,0
CCOc1cc2[nH]c(=O)n(CCCCC(=O)N3CCCCCC3)c(=O)c2cc1OCC,?,?,-100.0
Cc1cccc(-c2oc(C)c(C)[n+]2[O-])c1,3.55µM,0,0
COC(=O)CP(=O)(c1ccccc1)c1ccccc1,0,0,0
CCN(CC)C(=O)c1ccc(Nc2nnc(C)c3ccccc23)cc1,4µM,2.2µM,0
CCOc1ccc(C(=O)NC(Cc2ccccc2)C(=O)OC)cc1 (stereo unspecified),0,0,0
CCN(CCO)c1nc(SC)nc2c1sc1nc(-c3ccco3)c3c(c12)CCC3,2µM,?,?
Cc1cc(Cl)ccc1OCC(=O)NCCCCc1ccccc1,0,0,0
O=C(CN(c1ccc(Cl)cc1)S(=O)(=O)c1ccc(Cl)c([N+](=O)[O-])c1)NCCc1ccc(F)cc1,0,0,0
COc1ccc(C(=O)N2CCC(=O)N(C(CO)Cc3ccccc3)CC2)cc1 (stereo unspecified),0,0,0
O=C(COC(=O)c1cccs1)c1ccc2ccccc2c1,0,?,?
Cn1c(-c2ccc3c(c2)OCO3)cnc1NCc1cccc(O)c1,13µM,-,-
CCOC(=O)c1c(N)sc(C(=O)N2CCOCC2)c1C,0,0,-100
CC1(C)C(=O)OC(C(=O)c2ccccc2)C2(CCCCC2)C1=O (stereo unspecified),0,0,?
COc1ccc(NC(=O)COC(=O)c2c3c(nc4ccccc24)CCCC3)cc1Cl,0,0,0
Cc1ccccc1C(=O)N1CCN(c2ccc([N+](=O)[O-])c(N3CCOCC3)c2)CC1,?,0,0
O=C(CSc1nccn1-c1cccc(Cl)c1)NO,0,-,-
CCCOc1ccc(N2C(=O)CC(N(Cc3ccc(OC)cc3)C(=S)Nc3ccccc3)C2=O)cc1 (stereo unspecified),0,0,0
Cn1cccc1/C=C(/C#N)C(N)=S,0,0,0
O=C(NCc1cccnc1)Nc1ccccc1,0,-,-
CN1CCN(CCCNC(=O)CCCOc2cc(=O)n(C)c3ccccc23)CC1,0,0,0
SMILES,ALDH1A1 block,HPGD block,PNC assembly inh
CCOc1ccc(OCC)c(Nc2cc(C)nc3ncnn23)c1,0,4.47µM,0
CC(=O)c1ccc(N2CCN(C(=O)c3ccco3)CC2)c(F)c1,3.5µM,16µM,0
Cc1cccc(NC2=C(NC(=O)c3ccccc3)C(=O)c3ccccc3C2=O)c1,25µM,?,0
CN(C)S(=O)(=O)c1cccc(C(=O)OCC(=O)c2ccc3c(c2)NC(=O)CO3)c1,22.4µM,0,0
COC(=O)CC1C(C)(C)C(=O)C2CC3=C(CC[C@]4(C)C3=CC(=O)OC4c3ccoc3)[C@@]1(C)C2=O (stereo partly specified),0,0,-
CC1CCN(S(=O)(=O)c2cnc(Cl)c(Br)c2)CC1,0.126µM,0,0
Clc1ccc(N/N=C/c2cccnc2)cc1,25µM,0,?
Cc1ccnc(Sc2ccc([N+](=O)[O-])cc2[N+](=O)[O-])n1,?,0,0
CCN1C(=O)[C@H]2[C@H]3[C@H](O)[C@H](O)C/C(=N/OC/C=C(\C)CCC=C(C)C)[C@H]3CC[C@@H]2C1=O,0[13.5 µM],-,-
Cc1sc2c(c1C)C(=O)NC(c1cccc(O)c1)N2 (stereo unspecified),0,0,0
COc1ccccc1NS(=O)(=O)c1cc(NC(=O)Nc2ccccc2)ccc1N1CCCCC1,18µM,25µM,0
CC(C)(C)Nc1oc(-c2ccccc2)nc1-c1ccc(C(F)(F)F)cc1,0,0,-
Cc1cc(C(=O)CSc2nc3ccccc3c(=O)n2C)c(C)n1Cc1ccc2c(c1)OCO2,0,0,0
Cc1cccc(OCc2nnc(SCc3cc(=O)n4cc(Br)ccc4n3)o2)c1,?,?,0
Cc1cccc(NS(=O)(=O)c2cnc(Cl)c(Br)c2)n1,0,0,0
COc1ccc(C)cc1NC(=O)C(OC(=O)C1CC1)c1ccccc1 (stereo unspecified),3.98µM,-,-
Cc1ccc(N=CC2=C(O)CC(C)(C)CC2=O)nc1,?,0,0
CN(C(=O)c1ccccc1C(=O)OCC(=O)NCc1cccs1)C1CCCCC1,0,-,-
COc1cnn(-c2cc(Oc3ccc(C)cc3)ncn2)c(=O)c1Cl,12.6µM,0,0
CC(C)NC(=O)NC(=O)CN1C(=O)NC(Cc2c[nH]c3ccccc23)C1=O (stereo unspecified),0,-,-
Cc1ccc(N=Nc2c(C)[nH]n(C(N)=S)c2=O)cc1C,?,0,0
